ATXN2 expr inh: Primary qHTS for Inhibitors of ATXN expression | Potency, µM (top dose mostly 57 µM), inactives show top-dose activity change, negative = inhibition, hits mostly inhibitors | 360,000 tested, 0.72% active | HEK-293 ATXN2-luciferase reporter, luminescence, 24 h; note: % is set by controls: 0 for no effect and ±100 for the full control effect; nearly all actives have a fitted effect of over 55% in size
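ATXN2-luciferase reporter cells (luciferase flanked by upstream and downstream ATXN2 gene portions) were treated 24 h at 37 °C with compounds at up to 57 uM. SteadyGlo luminescence gave expression; GF-AFC fluorescence gave viability.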
DT40 TDP1 no CPT: qHTS for Inhibitors of human tyrosyl-DNA phosphodiesterase 1 (TDP1): qHTS in cells in absence of CPT; 420,000 tested, 15% active; DT40 Tdp1-/- hTDP1 cells, no CPT, ATP luminescence, 48 h; AID 686978, 2013; Potency, µM (titrated, usually from 46.2 µM), for the others: top-dose activity change, negative = growth inhibition, actives largely listed as inhibitors; note: % is set by controls: 0 for no effect and ±100 for the full control effect; nearly all actives have a fitted effect of over 55% in size
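A cellular qHTS used chicken DT40 cells lacking endogenous Tdp1 but carrying stably transfected human TDP1. Compounds were applied without camptothecin, and cell growth kinetics were judged by ATP-dependent luminescence after ≥48 hr.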
S2 tox: Viability Counterscreen for Primary qHTS for Inhibitors of ATXN expression; S2 cells (HEK-293 line with an ATXN2-luciferase reporter) viability, CellTiter-Fluor protease fluorescence, 24 h; Potency, µM (titrated, usually from 56.7 µM), hits mostly cytotoxic; 400,000 tested, 0.49% active; note: nearly all actives have a fitted effect of over 40% in size
HepG2 tox: qHTS for Inhibitors of TGF-b: Cytotox Counterscreen; HepG2 CAGA-GFP viability, ATP luminescence, 18 h; Potency, µM (titrated, usually from 46.1 µM), inactives show top-dose activity change, negative = cytotoxicity, most hits filed as cytotoxic; 410,000 tested, 0.76% active; AID 588856, 2011
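CellTiter-Glo luminescence gave cytotoxicity after 18 hours at 37 degrees C. The cells were HepG2 CAGA-GFP in 1% FBS DMEM, stimulated with 500 pg/mL TGF-beta after compound addition. %Activity was normalised to no-cell wells (complete cell-killing) and DMSO (no toxicity), and curves were fitted and classified.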
TGFb SMAD3 inh: qHTS for Inhibitors of TGF-b; Potency, µM (titrated, usually from 46.1 µM), inactives show at the highest dose activity, negative = inhibition, most hits filed as inhibitors; HepG2 CAGA-GFP TGF-b/SMAD3 reporter, GFP fluorescence, 18 h; TGF-beta stimulated, 500 pg/mL final; 410,000 tested, 1.2% active; AID 588855, 2011; note: % is set by controls: 0 for no effect and ±100 for the full control effect; nearly all actives have a fitted effect of over 65% in size
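HEPG2 CAGA-GFP cells (1000/well, DMEM with 1% FBS) were pre-incubated 2 h at 37 degrees C, given compound by pin tool, then stimulated with TGF-beta at 500 pg/mL final for 18 h before per-cell GFP fluorescence imaging.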
TDP1 cell CPT: qHTS for Inhibitors of human tyrosyl-DNA phosphodiesterase 1 (TDP1): qHTS in cells in presence of CPT. AID 686979, 2013. 420,000 tested, 12% active. Potency, µM (titrated, usually from 46.2 µM), for the others: at the top dose activity change, negative = growth inhibition, hits mostly inhibitors. chicken DT40 Tdp1-/-;hTDP1 cells + 20 nM CPT, ATP luminescence, 48 h; note: % is set by controls: 0 for no effect and ±100 for the full control effect; nearly all actives have a fitted effect of over 55% in size
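Cell growth measured by CellTiter-Glo luminescence after a minimum 48 h, 37 C compound exposure with 20 nM CPT in Tdp1-knockout DT40 cells stably expressing hTDP1, seeded 400/well; qHTS titration format.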
Starred values were filed as active, the others as inactive; i = inactive; ? = inconclusive; nt = no result shown; [ ] = dose if it differs, or a comment. In the library only some 17% were active in any assay of this set; here they are far more common. Calls come from the whole dose curve; as a rule, active = well fitted curve in the direction sought with a large enough effect; inconclusive = small, poorly fitted or top-dose-only effect, or another doubt; inactive = no such curve, though single readings can be large; an effect the other way counts as inactive or inconclusive. Potency is the fitted concentration of half-maximal effect.

SMILES | ATXN2 expr inh | DT40 TDP1 no CPT | S2 tox | HepG2 tox | TGFb SMAD3 inh | TDP1 cell CPT
Cc1cc(-c2ccccc2)nc(N/N=C/c2ccco2)n1 | 21% | ? | i | -40% | 0% | 29µM*
CN(C)S(=O)(=O)N1CCC(Oc2cccc(C(=O)NC3CCOC3)c2)CC1 (stereo unspecified) | 27% | -15% | i | 23% | 18% | -20%
C=CCOc1ccccc1CN1CCC(Oc2ccc(C(=O)N3CCCCC3)cc2)CC1 | 0% | 21µM* | i | -14% | 4% | ?
Cc1cc(CN(C)C(=O)CC2C(=O)NCCN2Cc2c(F)cccc2Cl)n[nH]1 (stereo unspecified) | -1% | -13% | i | 0% | 6% | -1%
O=C(c1ccc(Cl)cc1)N1CCC(c2nc3ccccc3o2)CC1 | nt | 15µM* | nt | -24% | 0% | ?
Cc1ccc(NC(=O)COc2ncnc3sccc23)cc1S(=O)(=O)N(C)C | -5% | -11% | i | 2% | 2% | -15%
OC(CNc1nc(-c2cccnc2)nc2ccccc12)c1ccccc1 (stereo unspecified) | ? | 23µM* | i | -34% | -27% | 15µM*
Cc1[nH]c2ccc(C(=O)Nc3ccncc3)cc2c1C | nt | 12µM* | i | -6% | -22% | 13µM*
Cc1cccc(C)c1NC(=O)C1(C)CN(S(C)(=O)=O)CC(=O)N1Cc1ccco1 (stereo unspecified) | nt | 10% | nt | nt | nt | ?
Cc1ccc(S(=O)(=O)N2[C@@H](c3ccc(Cl)cc3)C(C(=O)OC(C)(C)C)=CC[C@H]2c2ccc(Cl)c(Cl)c2)cc1 | 5% | 15µM* | i | 4% | 4% | ?
CCCCCc1ccc(OCCCC[n+]2cccc(C)c2)c(CCCCC)c1 | 10µM* | 1.2µM* | ? | -101% | ? | 2.3µM*
Cc1cc(C)cc(Nc2ncc3c(n2)CC(c2ccco2)CC3=O)c1 (stereo unspecified) | -3% | ? | i | 0% | 9% | ?
Cc1ccc(C)c(N2CCN(C(=O)c3cc(C)nc4c3c(C)nn4-c3ccccc3)CC2)c1 | -15% | 18µM* | i | -18% | ? | ?
COc1ccc(-c2nc3ncccc3o2)cc1NC(=O)c1ccco1 | 23% | ? | i | 3% | -7% | ?
O=C(Nc1cccc(F)c1)c1ccc2snnc2c1 | 3% | -7% | i | -35% | -2% | 0%
COc1cccc(OCc2ccc(Cl)cc2)c1C#N | 126% | 18µM* | i | -29% | -6% | ?
CC(=O)c1nn(-c2cccc(Br)c2)cc1C(=O)c1ccc(Br)cc1 | -18% | 12µM* | i | -3% | 1% | 13µM*
Cc1c(N2CCCC2)cc2c(c1NC(=O)c1ccccc1Cl)C(C)(C)CC2(C)C | nt | 15µM* | i | -3% | -29% | ?
COc1ccccc1N1CCN(C(c2cccs2)C(C)NC(=O)c2cccs2)CC1 (stereo unspecified) | -8% | 12µM* | i | -3% | 1% | 16µM*
CC(C)c1ccc(/C=C/C(=O)Nc2nncs2)cc1 | 6% | 13µM* | i | -32% | ? | ?
O=C(NCc1ccccc1)C1CCN(c2ncnc3c2nc2n3CCCCC2)CC1 | nt | -9% | nt | -4% | -3% | -2%
COc1ccc2nc(SCC(=O)Nc3cc(C)on3)[nH]c2c1 | 7% | -13% | i | -21% | 12% | -4%
COc1ccccc1/C=C1\N=C(C(C)(C)C)OC1=O | nt | ? | i | -20% | 0% | ?
COc1cccc(N2CCN(c3nc4ccc(C(=O)c5ccccc5)cc4n4c(C)nnc34)CC2)c1 | nt | 16µM* | nt | -25% | -21% | ?
CCOc1ccc(C(C)(C)C)cc1S(=O)(=O)n1nc(C)cc1C | -7% | 11µM* | i | -17% | 4% | ?
SMILES | ATXN2 expr inh | DT40 TDP1 no CPT | S2 tox | HepG2 tox | TGFb SMAD3 inh | TDP1 cell CPT
CC1(c2ccccc2Cl)NC(=O)N(CC(=O)NCc2ccco2)C1=O (stereo unspecified) | -26% | 6% | i | 4% | 11% | 1%
COc1ccc(Cl)cc1NC(=O)[C@@]1(CC(=O)O)CC(/C=C/c2ccccc2)=NO1 | 0% | 14% | i | 5% | 3% | 3%
O=C(O)CCC1OC(=O)C(O)=C1c1ccccc1 (stereo unspecified) | 7% | 5% | i | 14% | 35% | 1%
COc1cc(/C=N\NC(=O)CC#N)ccc1OC/C=C/c1ccccc1 | ? | ? | i | -33% | 0% | 26µM*
COc1cc(NS(=O)(=O)c2cc(C(=O)NCCc3ccccn3)ccc2OC)cc(OC)c1 | 26% | -25% | i | 4% | 13% | 4%
CCC(=O)c1ccc(N2CCN(C(=O)c3cccc(F)c3)CC2)c(F)c1 | 13% | 13µM* | i | -13% | 11% | ?
Cc1ccc(C)c(OCc2cc(C(=O)NC(c3ccccn3)C(F)(F)F)no2)c1 (stereo unspecified) | -20% | ? | i | -33% | 0% | ?
CC(C)CSc1nnc2c3ccccc3n(C)c2n1 | 89% | ? | i | -27% | -14% | -10%
CCc1ccc(NC(=O)c2ccc(CN3C(=O)C(C)=C(c4ccc(C)cc4)S3(=O)=O)cc2)cc1 | nt | 10µM* | nt | -7% | 0% | ?
Cc1c(C)n2c(SCC(=O)N3CCCCC3)nnc2[nH]c1=O | -2% | -11% | i | -2% | 1% | -27%
CCc1cccc(C)c1NC(=S)NCc1ccc2[nH]c(C)cc2c1 | 0% | 18µM* | i | 5% | 2% | 23µM*
COc1cc(/C=N/Nc2nc3ccccc3[nH]2)cc(OC)c1O | -7% | 3.7µM* | i | -30% | ? | 4.1µM*
Cn1c(=O)c2nc(SCC(=O)Nc3cc(Cl)ccc3Cl)n(C)c2n(C)c1=O | nt | ? | nt | 8% | 13% | ?
CCNC(=O)[C@H]1O[C@@H](n2cnc3c(N)nc(NCCc4ccc(CCC(=O)O)cc4)nc32)[C@H](O)[C@H]1O | -1% | nt | nt | nt | nt | nt
CCc1cccc(NC(=O)CN2CCCN(Cc3cccc(C)c3)S2(=O)=O)c1 | -16% | 29µM* | ? | -37% | ? | ?
CC(=O)N1CCN(C(=O)c2cccc(S(=O)(=O)N3CCN(c4ccc(F)cc4)CC3)c2)CC1 | 2% | -14% | i | 14% | 8% | -27%
OC(c1ccc(F)c(F)c1)c1nc(-c2ccc(F)c(Cl)c2)cs1 (stereo unspecified) | -13% | -29% | i | -45% | ? | ?
